The full list was thinned out, with hits kept by preference.
Dicer processing = human Dicer pre-microRNA cleavage inhibition | AID 1347074 | Q9UPY3 | 47,000 compounds, 6% hits | cat-ELCCA pre-miR-21 Dicer processing, chemiluminescence; stronger effect = higher value | z-score at 25 µM; in the data active means z-score above about 3, passing the limit was not always enough;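 further: plate controls were vehicle for no effect and no enzyme for full effect; higher signal means more uncleaved substrate so more Dicer inhibition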
Target sequence (Q9UPY3 whole entry, looked up): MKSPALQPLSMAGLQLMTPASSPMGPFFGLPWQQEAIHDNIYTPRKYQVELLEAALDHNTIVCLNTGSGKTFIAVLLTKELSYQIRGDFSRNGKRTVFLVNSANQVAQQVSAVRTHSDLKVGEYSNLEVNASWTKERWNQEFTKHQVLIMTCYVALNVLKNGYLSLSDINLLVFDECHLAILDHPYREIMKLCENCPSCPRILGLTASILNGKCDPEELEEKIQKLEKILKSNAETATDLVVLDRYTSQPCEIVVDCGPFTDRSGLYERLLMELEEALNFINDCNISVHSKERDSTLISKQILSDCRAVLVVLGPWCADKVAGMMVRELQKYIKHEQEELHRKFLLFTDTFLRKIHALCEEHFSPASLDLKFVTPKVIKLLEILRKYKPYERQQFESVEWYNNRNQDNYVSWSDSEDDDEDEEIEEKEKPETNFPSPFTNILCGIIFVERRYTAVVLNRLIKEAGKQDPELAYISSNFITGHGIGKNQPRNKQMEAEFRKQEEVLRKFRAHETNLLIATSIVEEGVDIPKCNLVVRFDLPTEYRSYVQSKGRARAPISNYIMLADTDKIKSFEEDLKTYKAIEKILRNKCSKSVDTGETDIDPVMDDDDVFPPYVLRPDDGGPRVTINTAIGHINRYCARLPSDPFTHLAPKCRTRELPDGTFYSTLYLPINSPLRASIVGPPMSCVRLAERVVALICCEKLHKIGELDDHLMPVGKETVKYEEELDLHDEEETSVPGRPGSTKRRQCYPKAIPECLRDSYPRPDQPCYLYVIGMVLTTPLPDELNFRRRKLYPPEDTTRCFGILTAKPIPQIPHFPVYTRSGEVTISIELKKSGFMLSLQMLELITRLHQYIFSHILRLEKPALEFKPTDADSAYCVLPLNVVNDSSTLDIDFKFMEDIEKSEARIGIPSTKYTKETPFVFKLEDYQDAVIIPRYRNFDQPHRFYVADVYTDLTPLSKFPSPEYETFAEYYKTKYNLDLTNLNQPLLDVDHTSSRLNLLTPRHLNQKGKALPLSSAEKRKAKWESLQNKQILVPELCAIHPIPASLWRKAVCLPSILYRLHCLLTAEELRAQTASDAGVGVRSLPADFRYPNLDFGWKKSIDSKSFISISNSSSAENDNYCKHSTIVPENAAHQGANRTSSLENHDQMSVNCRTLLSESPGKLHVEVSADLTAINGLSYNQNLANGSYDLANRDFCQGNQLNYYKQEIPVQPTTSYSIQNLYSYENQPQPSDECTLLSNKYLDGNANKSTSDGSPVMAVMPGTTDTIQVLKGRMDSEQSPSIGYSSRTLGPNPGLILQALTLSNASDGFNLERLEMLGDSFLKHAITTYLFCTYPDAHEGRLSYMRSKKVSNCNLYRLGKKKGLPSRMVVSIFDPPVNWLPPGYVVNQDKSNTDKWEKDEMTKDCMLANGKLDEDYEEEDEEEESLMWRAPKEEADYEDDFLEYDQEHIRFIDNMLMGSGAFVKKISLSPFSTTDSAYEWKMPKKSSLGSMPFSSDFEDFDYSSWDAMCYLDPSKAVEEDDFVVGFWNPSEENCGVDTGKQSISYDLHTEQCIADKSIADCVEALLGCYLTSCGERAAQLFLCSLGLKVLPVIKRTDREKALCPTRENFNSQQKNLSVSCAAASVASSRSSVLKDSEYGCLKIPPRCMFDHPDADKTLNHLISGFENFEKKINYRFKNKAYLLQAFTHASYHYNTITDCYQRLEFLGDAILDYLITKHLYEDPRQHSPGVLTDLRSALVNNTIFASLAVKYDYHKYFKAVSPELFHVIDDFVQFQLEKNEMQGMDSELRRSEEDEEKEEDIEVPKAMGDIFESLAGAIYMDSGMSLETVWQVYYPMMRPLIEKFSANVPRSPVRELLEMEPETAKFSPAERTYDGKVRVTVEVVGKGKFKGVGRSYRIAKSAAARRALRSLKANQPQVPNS
The depositor's hits bear a star.

SMILES | Dicer processing
COc1ccc(OCCn2c(C)nc3ccccc32)cc1 | 0.43
CC1(C)CC(=O)C=C(SCC(=O)c2ccc(Cl)cc2)S1 | -3.6
CCOC(=O)c1c(C)n(-c2ccccc2)c2ccc(OC(=O)c3cccnc3SCC)cc12 | -0.1
Cc1ccc(NC(=O)CC(C)CC(=O)O)cc1 (centres undefined) | 1.2
COC(=O)CNC(=O)c1cccnc1Sc1ccc(C)cc1 | -0.49
COc1ccc(-c2nc(S(=O)(=O)c3ccccc3)c(N3CCCCC3)o2)cc1OC | 1.5
COc1ccc(C(=O)CC2(O)C(=O)N(C)c3ccccc32)cc1OC (centres undefined) | -0.13
O=C(Nc1nc2ccccc2n1CCN1CCCCC1)C1CCCCC1 | -4.1
O=C(Nc1csc(C(F)(F)F)c1-c1ccccc1)C(Cl)(Cl)Cl | -0.5
CCCOCC1CC2(CC(C)(c3csc(Nc4ccc(C)cc4)n3)OC2=O)C(=O)O1 (centres undefined) | 1.3
O=C(Nc1ccc(N2CCC(n3cccc3)CC2)cc1)c1ccccc1Cl | 1.1
NNC(=O)Nc1ccc(C(F)(F)F)cc1Cl | 0.71
N#CC1(CN2C(=O)C3(OCCO3)c3ccccc32)CC=CCC1 (centres undefined) | 1.2
Nc1ccccc1Sc1ccc(-c2cnc3ccccc3n2)cc1[N+](=O)[O-] | -0.54
CCCCOC(=O)n1c(=O)oc2cc(S(=O)(=O)Nc3ccc(C)cc3)ccc21 | 3.3*
O=C1C2C3c4ccccc4C(c4ccccc43)C2C(=O)N1c1ccncc1 (centres undefined) | 0.19
CC1CCc2c(sc(NC(=O)c3ccco3)c2C(=O)N2CCOCC2)C1 (centres undefined) | 3*
O=C1c2oc3ccccc3c(=O)c2C(c2ccc(O)cc2)N1c1ccccn1 (centres undefined) | 5.1*
CSc1cccc(N=Cc2cc(Cl)cc(Cl)c2OS(=O)(=O)c2ccc(C)cc2)c1 | 2.1
CSC(N)=Nc1csc(C(F)(F)F)c1-c1ccccc1 | 1.6
O=c1c(N2CCN(S(=O)(=O)c3ccccc3)CC2)coc2ccccc12 | 0.15
CCOC(=O)C1C(c2ccccc2)C(C(=O)OCC)S(=O)(=O)CS1(=O)=O (centres undefined) | 1.2
O=c1[nH]c(CSc2nnc(-c3cccnc3)n2-c2ccccc2)nc2ccccc12 | -0.39
CCc1ccc2[nH]c(C(=O)NCc3cc(Cl)ccc3Cl)cc2c1 | -4.1
c1ccc(Cn2c(NCc3cccs3)nc3ccccc32)cc1 | 3*
SMILES | Dicer processing
O=C(Cn1c(=O)sc2ccccc21)Nc1sc2c(c1C(=O)O)CCCC2 | 2.8
c1ccc(-c2nc(NC3CCCCC3)c3ccccc3n2)cc1 | 0.99
COc1ccc(C2C(C#N)=C(N)Oc3cc(O)ccc32)cc1Br (centres undefined) | 0.46
Cc1nc(C(F)(F)F)ccc1C(=O)NCCNC(=O)OC(C)(C)C | 4.4*
Cc1ccc(-c2nc(NC(=O)Nc3ccc(OCc4ccccc4)cc3)sc2C)cc1Cl | 0.78
C=CCc1c(C)nc(SC)nc1Nc1ccc(C)cc1 | 5.7*
COc1ccc(NC(=O)Cn2nnc3sc4c(c3c2=O)CCCC4)c(OC)c1 | 1.8
Cc1nn(C)c2sc(C(=O)Nc3ccc4nccnc4c3)cc12 | 2.2
CCn1c2ccccc2c2cc(CN3CCN(S(C)(=O)=O)CC3)ccc21 | 5.4*
COCCCNC(=S)Nc1ccc(F)cc1 | -0.92
COc1ccc(OC)c(CNc2nc3ccccc3n2C)c1 | 2.5
O=C(NCc1cccs1)c1nc2ncccn2n1 | -0.35
COc1ccccc1N1CCN(c2nnc(C)c3ccccc23)CC1 | -0.71
COc1ccc(NC2=CC(=O)CC(C)(C)C2)c(OC)c1 | -1.6
COc1ccccc1NC(=O)Nc1sccc1-c1nc2ccccc2s1 | 7.1
COCCN(CCOC)Cc1c(C)[nH]c2ccc(C)cc2c1=O | 8.6
O=C1C2C(C(=O)C3C1[C@H]1C=C[C@@H]3C1)[C@H]1C=C[C@@H]2C1 (some centres undefined) | -0.93
O=C(N/N=C/c1ccccc1Cl)N/N=C/c1ccccc1Cl | 3.8*
COc1ccc(Br)c(OC)c1C(=O)NC(=O)Nc1c(F)cccc1F | -0.93
Cc1nc(SCC(=O)c2ccccc2)c(C#N)c(C)c1C | 4.4*
CC(C)CC1CC(C)(c2csc(Nc3ccccc3)n2)OC1=O (centres undefined) | -0.72
O=C(O)c1c(N2CCCCC2)ccc([N+](=O)[O-])c1N1CCCCC1 | -0.06
N#C/C(=C\O)c1nc2ccccc2s1 | -0.59
O=C(c1nn2c(c1Cl)NC(c1ccc(Br)cc1)CC2C(F)(F)F)N1CCOCC1 (centres undefined) | 3.7*
CCn1c(NCc2cc(OC)ccc2OC)nc2ccccc21 | 2.8
SMILES | Dicer processing
CCCN1C(=O)C(O)(CC(=O)c2ccccn2)c2ccccc21 (centres undefined) | 0.99
Cc1csc(NC(=O)c2ccco2)c1C(=O)c1ccccc1 | 0.11
Cc1ccc(-c2cn3cc(Cl)ccc3n2)cc1 | 0.81
CCn1c(C(C)Oc2ccc(Cl)cc2)n[nH]c1=S (centres undefined) | -6.2
CSc1n[nH]c(-c2ccc(C(F)(F)F)cc2)n1 | 3.1
COc1ccc(C2=NN(S(=O)(=O)c3ccccc3)C(c3ccc(OC)c(OC)c3)C2)cc1OC (centres undefined) | -2.2
COc1ccc(-c2nn3c(Cc4ccccc4)nnc3s2)cc1 | -0.45
N#Cc1ccc(-c2cn3cccnc3n2)cc1 | -3
COc1ccc(-c2noc(-c3cccc(OC)c3OC)n2)cc1 | 4.1*

Source: PubChem
